From PubChem BioAssay (Tox21) come the findings set out here.

Records with an inconclusive call do not appear. A number with no mark means an inactive call. Active and inactive are the calls of the source. Unless noted, the call rests on the fitted dose curve; in most records, active means well fitted curve in the direction sought with a large enough effect in the repeat runs; inconclusive means weak or mixed curves; inactive means no such curve, though single readings can be large; an effect the other way counts as inactive or inconclusive.

A short description of assay [1]: qHTS assay to identify small molecule antagonists of the glucocorticoid receptor (GR) signaling pathway - cell viability counter screen (AID 720693). Further: nearly all actives have a fitted effect of over 55% in size. For orientation: Quantitative high-throughput screening tests each substance at several concentrations.
Assay [2] in a line: qHTS assay for identifying genotoxic compounds that show differential cytotoxicity against isogenic chicken DT40 cell lines with known DNA damage response pathways - wild type cell line (AID 743012). Further: nearly all actives have a fitted effect of over 60% in size. Further: potency means the concentration at half of the fitted maximal effect. The method in brief: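 300 wt DT40 cells/well; cpd (DMSO) pintool-transferred after ~0.5 h at 37 C/5% CO2; 40 h incubation; CellTiter-Glo added, 30 min RT; luminescence read.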
The nature of assay [3]: qHTS assay for identifying genotoxic compounds that show differential cytotoxicity against isogenic chicken DT40 cell lines with known DNA damage response pathways - Rev3 mutant cell line (AID 743014). Further: nearly all actives have a fitted effect of over 55% in size. Further: potency means the concentration at half of the fitted maximal effect.
Assay [4] is described as follows: qHTS assay for identifying genotoxic compounds that show differential cytotoxicity against isogenic chicken DT40 cell lines with known DNA damage response pathways - Rad54/Ku70 mutant cell line (AID 743015). Further: nearly all actives have a fitted effect of over 60% in size. Further: potency means the concentration at half of the fitted maximal effect.
Assay [5] concerns the target Androgen receptor (Homo sapiens) (UniProt P10275). Nature of the assay: qHTS assay to identify small molecule antagonists of the androgen receptor (AR) signaling pathway (AID 743035; active means well fitted inhibition curve with a large enough effect in the signal ratio in the repeat runs, not every such curve was filed as active; the % refers to the signal ratio). The method in brief: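 In this cell-based reporter screen, compounds were tested in concentration series against R1881-activated HEK293 cells expressing beta-lactamase under UAS control; after 16 h at 37C, FRET substrate was added and fluorescence read 2 h later.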

Assay [6] shares this target. Nature of the assay: qHTS assay to identify small molecule agonists of the androgen receptor (AR) signaling pathway (AID 743036; active means well fitted activation curve with a large enough effect in the signal ratio in the repeat runs, with a control signal flat, not every such curve was filed as active; the % refers to the signal ratio). The method in brief:
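Following a 4 h settling period, AR-UAS-bla HEK293 cells were dosed with compounds for 16 h at 37C. A 2 h room-temperature incubation with LiveBLAzer B/G FRET substrate preceded the fluorescence measurement.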

Assay [7] has the same target. Nature of the assay: qHTS assay to identify small molecule antagonists of the androgen receptor (AR) signaling pathway using the MDA cell line (AID 743042; further: nearly all actives have a fitted effect of over 55% in size; further: potency means the concentration at half of the fitted maximal effect). A digest of the protocol: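 MDA-kb2 cells (human breast carcinoma, stably carrying an MMTV-luciferase reporter responsive to AR and GR) were plated at 3,000 cells/well and preincubated 5 hr at 37C, then given compound plus R1881 agonist for 16 h. ONE-Glo luminescence was read.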

Assay [8] can be described thus: qHTS assay to identify small molecule antagonists of the thyroid receptor (TR) signaling pathway (AID 743065). Further: nearly all actives have a fitted effect of over 55% in size. Further: potency means the concentration at half of the fitted maximal effect. The method in brief:
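GH3.TRE-Luc rat pituitary cells carrying two TR response elements driving luciferase were plated for 4 h, given compound plus 1 nM T3 (final), and incubated 23.5 h at 37 C. ONE-Glo luminescence measured reporter inhibition; CellTiter-Fluor fluorescence tracked cytotoxicity.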

The test system of assay [9] is thyroid hormone receptor (rat, GH3 cells). Nature of the assay: qHTS assay to identify small molecule agonists of the thyroid receptor (TR) signaling pathway (AID 743066; calls by dose curve).
For assay [10], the target named is Estrogen receptor (Homo sapiens) (UniProt P03372). Nature of the assay: qHTS assay to identify small molecule antagonists of the estrogen receptor alpha (ER-alpha) signaling pathway (AID 743069; active means well fitted curve in the direction sought with a large enough effect in the signal ratio in the repeat runs, not every such curve was filed as active; the % refers to the signal ratio). The method in brief: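 Screening used a UAS-driven beta-lactamase reporter integrated into HEK293 cells expressing ER-alpha, stimulated with 17beta-estradiol alongside test compounds over 18 hr at 37C; signal came from LiveBLAzer B/G FRET fluorescence.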
Sequence of Estrogen receptor (Homo sapiens) (P03372 whole entry, looked up): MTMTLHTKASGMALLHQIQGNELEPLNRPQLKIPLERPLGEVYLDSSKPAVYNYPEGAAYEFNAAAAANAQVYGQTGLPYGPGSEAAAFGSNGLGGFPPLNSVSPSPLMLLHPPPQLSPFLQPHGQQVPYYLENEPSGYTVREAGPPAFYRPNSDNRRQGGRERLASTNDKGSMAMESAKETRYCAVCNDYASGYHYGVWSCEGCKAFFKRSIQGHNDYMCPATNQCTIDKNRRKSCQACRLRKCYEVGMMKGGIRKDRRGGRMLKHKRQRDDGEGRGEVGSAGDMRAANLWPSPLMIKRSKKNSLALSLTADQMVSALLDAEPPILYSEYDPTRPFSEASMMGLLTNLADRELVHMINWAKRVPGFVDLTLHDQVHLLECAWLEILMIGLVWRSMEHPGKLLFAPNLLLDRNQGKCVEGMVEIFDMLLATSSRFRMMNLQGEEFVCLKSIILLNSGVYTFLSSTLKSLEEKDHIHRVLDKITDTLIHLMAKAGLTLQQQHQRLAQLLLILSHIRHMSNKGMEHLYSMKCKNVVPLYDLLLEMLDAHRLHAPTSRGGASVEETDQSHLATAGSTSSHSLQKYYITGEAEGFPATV

Assay [11] can be described thus: qHTS assay to identify small molecule antagonists of the estrogen receptor alpha (ER-alpha) signaling pathway - cell viability counter screen (AID 743074; calls by dose curve; further: nearly all actives have a fitted effect of over 45% in size).
Assay [12] deals with Estrogen receptor (Homo sapiens) (UniProt P03372). Nature of the assay: qHTS assay to identify small molecule agonists of the estrogen receptor alpha (ER-alpha) signaling pathway (AID 743075; calls by dose curve).
Assay [13] has the same target. Nature of the assay: qHTS assay to identify small molecule agonists of the estrogen receptor alpha (ER-alpha) signaling pathway using the BG1 cell line (AID 743079). Further: nearly all actives have a fitted effect of over 20% in size. The note with it: BG1Luc4E2 cells, ERE-luciferase agonist, 22 h; activation: at 70.3 µM (top of the series).
The nature of assay [14]: qHTS assay to identify small molecule antagonists of the estrogen receptor alpha (ER-alpha) signaling pathway using the BG1 cell line (AID 743080; calls by dose curve;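 further: BG1 cells stimulated with 17beta-estradiol alongside compound; nearly all actives have a fitted effect of over 25% in size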). A digest of the protocol:
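Luciferase inhibition measured with ONE-Glo after 30 min at RT in BG1Luc4E2 cells given test compounds and 17beta-estradiol for 21.5 h at 37 C; CellTiter-Fluor viability read in the same wells beforehand.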

Assay [15] is described as follows: qHTS assay to identify small molecule antagonists of the estrogen receptor alpha (ER-alpha) signaling pathway using the BG1 cell line - cell viability counter screen (AID 743081).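 Further: compound given together with 17beta-estradiol as the ER stimulus; nearly all actives have a fitted effect of over 45% in size.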
The target of the next assay is Aromatase (Homo sapiens) (UniProt P11511). Nature of the assay: qHTS assay to identify aromatase inhibitors (AID 743083). Further: nearly all actives have a fitted effect of over 55% in size. Further: potency means the concentration at half of the fitted maximal effect.
Sequence of Aromatase (Homo sapiens) (P11511 whole entry, looked up): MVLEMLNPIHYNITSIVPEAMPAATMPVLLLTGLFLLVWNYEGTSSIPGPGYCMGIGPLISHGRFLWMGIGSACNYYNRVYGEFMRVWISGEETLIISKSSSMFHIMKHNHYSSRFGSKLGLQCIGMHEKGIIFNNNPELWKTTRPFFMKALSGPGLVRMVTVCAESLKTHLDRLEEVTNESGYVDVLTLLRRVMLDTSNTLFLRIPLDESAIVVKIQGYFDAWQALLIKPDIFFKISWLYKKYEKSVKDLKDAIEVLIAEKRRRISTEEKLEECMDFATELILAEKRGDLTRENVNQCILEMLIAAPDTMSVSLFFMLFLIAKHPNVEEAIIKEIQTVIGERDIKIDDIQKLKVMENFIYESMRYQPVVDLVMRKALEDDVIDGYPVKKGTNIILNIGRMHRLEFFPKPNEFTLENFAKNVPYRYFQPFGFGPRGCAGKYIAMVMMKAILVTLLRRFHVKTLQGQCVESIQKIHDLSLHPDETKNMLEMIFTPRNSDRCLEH
Assay [16] can be described thus: qHTS assay to identify small molecule antagonists of the androgen receptor (AR) signaling pathway - cell viability counter screen (AID 743033; further: nearly all actives have a fitted effect of over 45% in size; further: potency means the concentration at half of the fitted maximal effect).
A short description of assay [17]: qHTS assay to identify small molecule antagonists of the androgen receptor (AR) signaling pathway using the MDA cell line - cell viability counter screen (AID 743041; further: nearly all actives have a fitted effect of over 45% in size). A digest of the protocol:
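qHTS viability read-out; MDA-kb2 AR-luc; R1881-stimulated; 16 h exposure at 37C, 0% CO2; CellTiter-Fluor, 30 min; fluorescence intensity.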

Assay [18] can be described thus: qHTS assay to identify small molecule antagonists of the thyroid receptor (TR) signaling pathway - cell viability counter screen (AID 743064). Further: nearly all actives have a fitted effect of over 50% in size. A digest of the protocol: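 CellTiter-Fluor readout, 30 min at 37 °C/5% CO2, following 23.5 h incubation of GH3.TRE-Luc cells with test compound and 1 nM T3 (final).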
On the % scale 0 is the no-effect control and ±100 the full control effect.

Sequence of Androgen receptor (Homo sapiens) (P10275 whole entry, looked up): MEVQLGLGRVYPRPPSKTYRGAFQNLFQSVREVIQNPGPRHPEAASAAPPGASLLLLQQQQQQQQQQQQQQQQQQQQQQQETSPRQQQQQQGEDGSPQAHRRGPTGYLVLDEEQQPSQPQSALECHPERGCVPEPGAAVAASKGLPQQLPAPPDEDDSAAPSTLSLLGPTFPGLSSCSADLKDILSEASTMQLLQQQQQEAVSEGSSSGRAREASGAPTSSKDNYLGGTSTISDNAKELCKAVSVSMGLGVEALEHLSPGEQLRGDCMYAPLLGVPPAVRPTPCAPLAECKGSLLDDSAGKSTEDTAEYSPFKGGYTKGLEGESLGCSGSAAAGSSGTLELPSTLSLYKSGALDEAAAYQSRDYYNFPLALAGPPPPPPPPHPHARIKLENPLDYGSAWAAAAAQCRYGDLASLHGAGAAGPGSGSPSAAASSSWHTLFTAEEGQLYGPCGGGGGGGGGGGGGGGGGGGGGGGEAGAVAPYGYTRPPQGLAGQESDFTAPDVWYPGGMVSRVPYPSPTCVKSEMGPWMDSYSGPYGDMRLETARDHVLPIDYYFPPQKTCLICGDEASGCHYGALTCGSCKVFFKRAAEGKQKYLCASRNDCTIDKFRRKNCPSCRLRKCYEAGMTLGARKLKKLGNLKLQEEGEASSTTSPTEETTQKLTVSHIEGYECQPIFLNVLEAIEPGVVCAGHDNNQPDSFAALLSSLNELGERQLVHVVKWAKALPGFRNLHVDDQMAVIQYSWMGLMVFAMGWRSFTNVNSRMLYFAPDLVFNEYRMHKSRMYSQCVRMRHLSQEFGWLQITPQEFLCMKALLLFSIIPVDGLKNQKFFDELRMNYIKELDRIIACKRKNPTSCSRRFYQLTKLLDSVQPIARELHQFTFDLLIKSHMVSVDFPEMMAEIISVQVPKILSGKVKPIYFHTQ

On to `C=CCOC(=O)/C=C\C(=O)OCC=C`, for which the Potency result in assay [1], in assay [2], in assay [3], in [4], in [5] and in assay [6] was “inactive” throughout. The Potency result in [7], in [8], in [10], in assay [11], in [12] and in assay [13] was “inactive” each time. The Potency result (in assay [14]; in [15]; in the assay with Aromatase (Homo sapiens)) was “inactive” in each case. Further, the result in assay [9] was inactive.

`C=C(C)C(=O)OCCOC(=O)CC(C)=O`: the Potency entry in assay [1], in assay [2], in assay [3], in assay [4], in assay [16] and in [17] was “inactive” in each case. Besides, the Potency result (in assay [8]; in assay [11]; in assay [15]; with Aromatase (Homo sapiens)) was “inactive” throughout. Besides, in assay [9], the compound was classed as inactive.

As for `O=C(O)c1ccc(CO)o1`, the Potency entry in assay [1], in [2], in assay [3], in [4], in assay [16] and in assay [17] was “inactive” each time. For the same compound, the Potency result (in assay [8]; in [11]; in [15]; with Aromatase (Homo sapiens)) was “inactive” in each case. For the same compound, the outcome in [9] was inactive.

On to `Cc1cc(OI)c(C(C)C)cc1-c1cc(C(C)C)c(OI)cc1C`, for which the Potency result in assay [1], in assay [2], in assay [3], in assay [4], in assay [16] and in assay [18] was “inactive” in each case. The Potency result (in [11]; in assay [15]; with Aromatase (Homo sapiens)) was “inactive” throughout. The compound was classed as inactive in [9].

With `CO[Si](C)(OC)OC`, the Potency entry in assay [1], in assay [2], in assay [3], in assay [4], in [16] and in assay [17] was “inactive” in each case. Further, the Potency result in [18], in assay [10], in assay [11], in assay [12], in assay [13] and in assay [15] was “inactive” in each case. Besides, the Potency result with Aromatase (Homo sapiens) was “inactive”. Moreover, the outcome in assay [9] was inactive.

On to `Nc1ccc(S(=O)(=O)O)c(N)c1`, for which the Potency entry in assay [1], in assay [2], in [3], in [4], in [16] and in [18] was “inactive” throughout. For the same compound, the Potency entry (in assay [10]; in assay [11]; in assay [12]; in [13]; in assay [15]; with Aromatase (Homo sapiens)) was “inactive” in each case. In addition, the outcome in assay [9] was inactive.

Regarding `Fc1ccccc1[C@@H](F)COC1CCC(Nc2ncnc3[nH]ncc23)CC1` (stereo partly specified), the Potency result in assay [1], in assay [11] and in [15] was “inactive” throughout. Further, the Potency was 15.4 µM (active) in assay [2]; 17.2 µM (active) in assay [3]; 12.2 µM (active) in [4]; 49 µM (active) in [16]; 19.3 µM (active) in assay [7]; 48.6 µM (active) in assay [8]. The Potency with Aromatase (Homo sapiens) is 24.3 µM (active).

With `CC(=O)Nc1ccccc1C`, the Potency entry in [1], in assay [2], in assay [3], in assay [4], in assay [16] and in assay [18] was “inactive” in each case. Also, the Potency entry (in assay [10]; in [12]; in [13]; in assay [14]; in assay [15]; with Aromatase (Homo sapiens)) was “inactive” each time. In addition, in assay [9], the result was inactive.

On to `O=C(O)c1snc(Cl)c1Cl`, for which the Potency entry (in [1]; in [16]; in assay [17]; in assay [11]; in [15]; with Aromatase (Homo sapiens)) was “inactive” each time. In addition, the Potency in [2], in [3] and in assay [4] was 61.1 µM (active) each time. Further, the call in assay [9] was inactive.

Turning to `[O]=[Bi]`, the viability change, negative = cytotoxic in [1] is -0.0549% [at 7.04 µM]; in assay [17], -2.29% [at 8.47 µM]. For the same compound, the activity change, negative = cytotoxicity in assay [2] is -3.35% [at 8.52 µM]; in assay [4], 2.55% [at 8.55 µM]; in assay [16] it was -10.1% [at 7.04 µM]; in assay [15], 0.603% [at 8.47 µM]. Further, the figures for the activity, negative = cytotoxicity in [3] and in assay [11] were 0.555% [at 8.53 µM] and -18.5% [at 6.72 µM], respectively. Moreover, the activity, negative = inhibition is -1.71% [at 8.44 µM] in [8], -6.92% [at 6.71 µM] in assay [10] and 15.6% [at 8.47 µM] with Aromatase (Homo sapiens). Also, the activation in assay [9] was -0.257% [at 8.08 µM]; in [12], -1.87% [at 6.71 µM].
